Inconclusive results are not listed. The source made the active and inactive calls. The calls were made as follows, unless noted: active = hit-call score of the fitted dose curve at least 0.9, where 1 is the maximum; inconclusive = response in the unintended direction; inactive = score below 0.9.

Read-out in assay [1]: Thyroid Hormone Responsive (THRSP), THRSP (gene 7069)
As to the kind of experiment: LTEA_HepaRG_THRSP: Life Technologies and Expression Analysis (LTEA) Assay for Thyroid Hormone Responsive (THRSP) using HepaRG (AID 2283536; active = hit-call score of the fitted dose curve at least 0.9, where 1 is the maximum; inactive = score below 0.9). To be noted: mRNA level, 48 h; actives raise or lower the signal. The method, boiled down: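 mRNA induction or loss relative to 0.5% DMSO vehicle was fitted bidirectionally across an eight-point curve whose highest exposure was 100 uM. Human HepaRG liver cells received chemicals in duplicate over 48 h before RNA extraction.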

Read-out in assay [2]: UDP glucuronosyltransferase (UGT1A1), UGT1A1 (gene 54658)
As to the kind of experiment: LTEA_HepaRG_UGT1A1: Life Technologies and Expression Analysis (LTEA) Assay for UDP glucuronosyltransferase (UGT1A1) using HepaRG (AID 2283538; active = hit-call score of the fitted dose curve at least 0.9, where 1 is the maximum; inactive = score below 0.9). The note with it: mRNA level, 48 h; actives raise or lower the signal. The method, boiled down:
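Readout is UGT1A1 transcript level by qRT-PCR, normalized to three housekeeping genes, after 48 h chemical treatment of HepaRG cells. Concentrations ran from 100 uM down in half-log steps with 0.5% DMSO, and gain or loss relative to DMSO was fitted.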

Read-out in assay [3]: UDP glucuronosyltransferase (UGT1A6), UGT1A6 (gene 54578)
As to the kind of experiment: LTEA_HepaRG_UGT1A6: Life Technologies and Expression Analysis (LTEA) Assay for UDP glucuronosyltransferase (UGT1A6) using HepaRG (AID 2283539; active = hit-call score of the fitted dose curve at least 0.9, where 1 is the maximum; inactive = score below 0.9). The note with it: mRNA level, 48 h; actives raise or lower the signal. The method, boiled down:
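Endpoint is UGT1A6 transcript induction or loss in a human liver cell line, quantified by TaqMan qRT-PCR 48 h after dosing. Concentrations ran from 100 uM downward in half-log steps in 0.5% DMSO; activity was fitted in both directions versus vehicle.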

Read-out in assay [4]: X-box binding protein 1 (XBP1), XBP1 (gene 7494)
As to the kind of experiment: LTEA_HepaRG_XBP1: Life Technologies and Expression Analysis (LTEA) Assay for X-box binding protein 1 (XBP1) using HepaRG (AID 2283540; active = hit-call score of the fitted dose curve at least 0.9, where 1 is the maximum; inactive = score below 0.9). To be noted: mRNA level, 48 h; actives raise or lower the signal. The method, boiled down: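 Human HepaRG monolayers receive test chemical for 48 h across an eight-point half-log series starting at 100 uM. XBP1 mRNA gain or loss is scored against DMSO by qRT-PCR.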

Assay [5] can be described thus: LTEA_HepaRG_LDH_cytotoxicity: Cytotoxicity Assessment in the Life Technologies and Expression Analysis (LTEA) Assay (AID 2283563). The method, boiled down: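 Human HepaRG hepatic cells are treated with test chemicals for 48 h at up to 100 uM in 0.5% DMSO. Cytotoxicity is scored from medium LDH against the vehicle control.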
A short description of assay [6]: Tanguay_ZF_120hpf_MORT_legacy: (Legacy) Oregon State University Tanguay Lab 120 Hour Post-fertilization zebrafish Assay for Mortality (AID 2283633). The method, boiled down: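 Mortality endpoint from a multiplexed whole-embryo zebrafish screen. Dechorionated wild-type embryos received compound at 6 hpf and remained under static exposure at 28C until 120 hpf, with death noted as a present/absent call.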

Assay [7] is described as follows: Tanguay_ZF_120hpf_YSE_legacy: (Legacy) Oregon State University Tanguay Lab 120 Hour Post-fertilization zebrafish Assay for Yolk Sac Edema (AID 2283634). The procedure, abridged: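 Readout: presence or absence of yolk sac edema at 120 hpf, fitted upward against DMSO controls. Exposure ran statically from 6 hpf in dechorionated embryos kept at 28C.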
The nature of assay [8]: Tanguay_ZF_120hpf_AXIS_legacy: (Legacy) Oregon State University Tanguay Lab 120 Hour Post-fertilization zebrafish Assay for Body Axis Malformation (AID 2283635). The procedure, abridged: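 Static 6–120 hpf chemical exposure of dechorionated wild-type 5D zebrafish, one per well at 28C; morphology endpoint scored binary at 120 hpf relative to DMSO control.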
Assay [9] is described as follows: Tanguay_ZF_120hpf_EYE_legacy: (Legacy) Oregon State University Tanguay Lab 120 Hour Post-fertilization zebrafish Assay for Eye Malformation (AID 2283636). The method, boiled down: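 Read-out is binary presence or absence of eye malformation, scored by brightfield microscopy at 120 hpf. Single larvae were exposed from 6 hpf in embryo medium containing 0.64% DMSO, with DMSO as baseline.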

The nature of assay [10]: Tanguay_ZF_120hpf_SNOU_legacy: (Legacy) Oregon State University Tanguay Lab 120 Hour Post-fertilization zebrafish Assay for Snout Malformation (AID 2283637). The procedure, abridged: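 Snout malformation read as a yes/no call on brightfield images of 120 hpf larvae (Tropical 5D strain). Static exposure began at 6 hpf on dechorionated embryos in 0.64% DMSO, with gain of signal analysed versus DMSO controls.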

The nature of assay [11]: ATG_XTT_Cytotoxicity: Cytotoxicity Assessment in the Attagene TRANS-FACTORIAL HepG2 Assay (AID 2283584). The procedure, abridged:
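Transfect HepG2 with GAL4-UAS reporter units, dose compound, incubate 24 h, then measure viable cell number by XTT. Fit concentration response against DMSO baseline.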

Assay [12] is described as follows: TOX21_p53_BLA_p2_viability: Viability Assessment in the Tox21 HCT-116 p53 Agonism Beta-lactamase Assay, Phase 2 (AID 2283591).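 Also: actives lower the ATP signal meaning cytotoxicity.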 The method, boiled down:
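Cytotoxicity readout: CellTiter-Glo ATP luminescence, 30 min at room temperature, after the beta-lactamase read. Cells were HCT116 exposed 16 h at 37C to compounds pin-transferred at 217-fold dilution from DMSO stocks.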

A short description of assay [13]: TOX21_p53_BLA_p3_viability: Viability Assessment in the Tox21 HCT-116 p53 Agonism Beta-lactamase Assay, Phase 3 (AID 2283593).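 Also: cells exposed to compound for 16 h before reading.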 The procedure, abridged:
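Cellular ATP was quantified by CellTiter-Glo luminescence, read after 30 min at room temperature. Beforehand, HCT116 cells (4000/well) received compound 5 h post-seeding, 217-fold diluted from DMSO, then incubated 16 h at 37C.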

For assay [14], the target named is Cellular tumor antigen p53 (Homo sapiens) (UniProt P04637). Nature of the assay: TOX21_p53_BLA_p3_ratio: Tox21 HCT-116 p53 Agonism Beta-lactamase Assay, Ratio, Phase 3 (AID 2283596). The procedure, abridged:
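HCT116 p53-bla cells (4000/well) given compound in DMSO (217-fold dilution) after 5 h, incubated 16 h at 37C. CCF4-AM substrate 2 h at room temperature; 460/530 nm emission ratio, gain fitted against DMSO.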

For assay [15] the target is unchanged. As to the kind of experiment: TOX21_p53_BLA_p5_ratio: Tox21 HCT-116 p53 Agonism Beta-lactamase Assay, Ratio, Phase 5 (AID 2283599). The procedure, abridged:
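Beta-lactamase reporter ratio (blue 460 nm over green 530 nm, 405 nm excitation) after 2 h CCF4-AM loading, in HCT-116 cells exposed 16 h at 37 C to compounds pinned at 217-fold dilution. Increases relative to DMSO baseline scored.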

Assay [16] is described as follows: TOX21_p53_BLA_p5_viability: Viability Assessment in the Tox21 HCT-116 p53 Agonism Beta-lactamase Assay, Phase 5 (AID 2283600). The procedure, abridged:
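Counter-readout for cytotoxicity: ATP-dependent luminescence from CellTiter-Glo, read in the beta-lactamase wells after 30 min at RT, following a 16 h compound exposure at 37C.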

In assay [17] the target is Cellular tumor antigen p53 (Homo sapiens) (UniProt P04637). Nature of the assay: TOX21_p53_BLA_p4_ratio: Tox21 HCT-116 p53 Agonism Beta-lactamase Assay, Ratio, Phase 4 (AID 2283601). The method, boiled down:
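Signal is the blue/green (460nm/530nm) ratio of cleaved versus uncleaved CCF4-AM substrate, read after 2 h substrate loading. Cells were HCT116 carrying the p53-responsive beta-lactamase reporter, dosed 16 h at 37C, 5% CO2; CellTiter-Glo measured in parallel.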

Assay [18] has the same target. As to the kind of experiment: TOX21_p53_BLA_p2_ratio: Tox21 HCT-116 p53 Agonism Beta-lactamase Assay, Ratio, Phase 2 (AID 2283592). The method, boiled down: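 An inducible beta-lactamase reporter in HCT116 cells signals p53 pathway activation. After 16 h chemical exposure at 37C, cells load CCF4-AM substrate for 2 h at room temperature; activity is the cleaved/uncleaved emission ratio relative to DMSO.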

The nature of assay [19]: TOX21_p53_BLA_p4_viability: Viability Assessment in the Tox21 HCT-116 p53 Agonism Beta-lactamase Assay, Phase 4 (AID 2283597).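 Also: hits lower the luminescence signal meaning cytotoxicity.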 The procedure, abridged: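 Compound exposure of HCT116 cells lasts 16 h at 37C, 5% CO2, with DMSO stocks diluted 217-fold. Cellular ATP is then quantified by CellTiter-Glo luminescence after 30 min at room temperature.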

Cellular tumor antigen p53 (Homo sapiens), sequence (P04637 whole entry, looked up): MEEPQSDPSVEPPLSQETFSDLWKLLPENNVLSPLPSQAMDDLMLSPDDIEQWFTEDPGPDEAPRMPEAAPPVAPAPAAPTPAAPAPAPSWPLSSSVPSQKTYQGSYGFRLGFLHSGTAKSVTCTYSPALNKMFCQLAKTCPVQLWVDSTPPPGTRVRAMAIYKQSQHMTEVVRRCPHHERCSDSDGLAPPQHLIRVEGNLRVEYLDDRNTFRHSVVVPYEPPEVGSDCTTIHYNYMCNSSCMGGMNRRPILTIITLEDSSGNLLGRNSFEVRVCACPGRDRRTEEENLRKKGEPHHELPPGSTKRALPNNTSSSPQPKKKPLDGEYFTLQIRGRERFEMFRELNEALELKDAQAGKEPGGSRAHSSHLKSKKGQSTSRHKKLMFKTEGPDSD

As to `CCCOc1ccc(S(=O)(=O)N2CCN(CC)CC2)cc1-c1nc2c(CC)n(Cc3ccccn3)nc2c(=O)[nH]1`, the AC50 was 50 µM (active) in [1] and 4.74 µM (active) in assay [2]. Besides, the result in [3], in assay [4], in assay [5], in [6], in assay [7] and in assay [8] was inactive. The molecule was classed as inactive in [9] and in assay [10].
With `O=C(O)[C@H](O)[C@@H](O)C(=O)O`, the call in assay [1], in assay [2], in [3], in assay [4], in assay [5] and in assay [6] was inactive. The call in assay [7], in assay [8] and in [10] was inactive.
For the molecule `OC[C@H]1O[C@@](CO)(O[C@H]2O[C@H](CO)[C@@H](O)[C@H](O)[C@H]2O)[C@@H](O)[C@@H]1O`, the molecule was called inactive in assay [1], in [2], in [3], in [4], in assay [5] and in assay [11]. Moreover, the outcome in [6], in [7], in [8], in assay [9] and in assay [10] was inactive.
Regarding `Cc1cccc(O)c1C`, the result in [11], in assay [12], in [13], in [14], in assay [15] and in [16] was inactive. Further, the outcome in assay [17] was inactive.
As to `O=c1[nH]cnc2c1ncn2[C@H]1CC[C@@H](CO)O1`, the result in assay [1], in assay [2], in assay [3], in [4], in [5] and in assay [11] was inactive. Also, the result in assay [6], in assay [7], in assay [8], in assay [9] and in assay [10] was inactive.
As for `CC(C)CC(C)O` (stereo not drawn), the molecule was classed as inactive in assay [1], in [2], in [3], in assay [4], in [5] and in assay [11]. Moreover, the call in assay [6], in [7], in assay [8], in assay [9] and in assay [10] was inactive.
On to `O=C(N[C@H](CO)[C@H](O)c1ccc([N+](=O)[O-])cc1)C(Cl)Cl`, for which the outcome in [11], in [12], in assay [18], in assay [13], in assay [14] and in assay [19] was inactive. Besides, the result in assay [15], in [16] and in assay [17] was inactive.
`NC(N)=O`: the call in assay [1], in assay [2], in [3], in [4], in [5] and in assay [11] was inactive. The molecule was called inactive in [6], in assay [7], in [8] and in [10].
In the case of `Cc1nc(-c2ccccn2)ncc1C(=O)Nn1cc(C)c2cc(F)ccc21`, the call in assay [1], in assay [4], in assay [5], in assay [6], in assay [7] and in [8] was inactive. Moreover, the molecule was called inactive in assay [9] and in assay [10]. The AC50 in assay [2] was 12 µM (active); in assay [3], 78.5 µM (active).

Values taken from PubChem BioAssay (EPA / NIEHS).
